The molecules below were run against Serine/threonine-protein kinase PLK3 (Homo sapiens) (UniProt Q9H4B4). Conditions: at 1 µM; call rule not given here.
Sequence of Serine/threonine-protein kinase PLK3 (Homo sapiens) (Q9H4B4 whole entry, looked up): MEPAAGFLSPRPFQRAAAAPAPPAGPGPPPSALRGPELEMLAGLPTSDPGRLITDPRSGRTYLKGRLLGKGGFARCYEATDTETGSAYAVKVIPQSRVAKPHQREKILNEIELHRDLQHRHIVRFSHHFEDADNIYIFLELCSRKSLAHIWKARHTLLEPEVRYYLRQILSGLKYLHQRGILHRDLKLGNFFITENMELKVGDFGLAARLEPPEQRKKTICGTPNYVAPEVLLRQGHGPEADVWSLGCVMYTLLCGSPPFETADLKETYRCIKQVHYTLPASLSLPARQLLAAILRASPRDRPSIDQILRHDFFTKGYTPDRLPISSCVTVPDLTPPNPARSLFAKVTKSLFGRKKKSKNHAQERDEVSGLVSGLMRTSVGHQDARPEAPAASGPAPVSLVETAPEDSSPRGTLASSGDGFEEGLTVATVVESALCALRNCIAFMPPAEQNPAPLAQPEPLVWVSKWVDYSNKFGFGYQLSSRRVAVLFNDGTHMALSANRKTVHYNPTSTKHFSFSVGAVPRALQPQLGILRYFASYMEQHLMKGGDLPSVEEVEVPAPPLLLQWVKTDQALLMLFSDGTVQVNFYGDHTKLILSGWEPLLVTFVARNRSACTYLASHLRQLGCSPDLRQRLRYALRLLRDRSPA
With `O=C1Cc2c([nH]c3ccc([N+](=O)[O-])cc23)-c2ccccc2N1` the residual activity was 107% (inactive).
In the case of `Nc1n[nH]c2nc3ccccc3nc12`, the residual activity is reported as 89% (inactive).
In the case of `NC(=O)c1cccc(-c2cc(Nc3ccc(OC(F)(F)F)cc3)ncn2)c1`, the residual activity is reported as 100% (inactive).
In the case of `CSc1nc(-c2ccc(F)cc2)c(-c2ccnc(NC(C)c3ccccc3)c2)[nH]1` (stereo not drawn), the residual activity is reported as 91% (inactive).
With `Cc1cc(C)c(/C=C2\C(=O)Nc3ccccc32)[nH]1` the residual activity was 102% (inactive).
For `O=C(NC(NC(=S)Nc1ccc(F)c([N+](=O)[O-])c1)C(Cl)(Cl)Cl)C(c1ccccc1)c1ccccc1` (stereo not drawn), the residual activity was 100% (inactive).
In the case of `O=C1C(Cl)=C(N2C(=O)CCC2=O)C(=O)c2ccccc21`, the residual activity is reported as 96% (inactive).
In the case of `CC(C)c1nn(-c2c(Cl)cccc2Cl)c2nc(Cc3ccc(OCCO)cc3)[nH]c(=O)c12`, the residual activity is reported as 103% (inactive).
With `COc1ccc(-c2cnc3c(-c4ccsc4)cnn3c2)cc1` the residual activity was 87% (inactive).
With `CCCCc1c(-c2ccc(O)cc2)[nH]c2nccnc12` the residual activity was 100% (inactive).
`Fc1ccc(-c2nc3n(c2-c2ccncc2)CCS3)cc1` was tested, and the residual activity was 100% (inactive).

The molecules below were run against Serine/threonine-protein kinase PLK3 (Homo sapiens) (UniProt Q9H4B4). Conditions: at 10 µM.
For `Nc1n[nH]c2nc3ccccc3nc12`, the residual activity was 83%.
With `NC(=O)c1cccc(-c2cc(Nc3ccc(OC(F)(F)F)cc3)ncn2)c1` the residual activity was 97%.
Work on `CSc1nc(-c2ccc(F)cc2)c(-c2ccnc(NC(C)c3ccccc3)c2)[nH]1` (stereo not drawn) yielded a residual activity of 90%.
Molecule `N#C/C(=C\c1ccc(O)c(O)c1)C(=O)NCc1ccccc1` has a residual activity of 80%.
With `O=C(NC(NC(=S)Nc1ccc(F)c([N+](=O)[O-])c1)C(Cl)(Cl)Cl)C(c1ccccc1)c1ccccc1` (stereo not drawn) the residual activity was 98%.
Molecule `O=C1C(Cl)=C(N2C(=O)CCC2=O)C(=O)c2ccccc21` has a residual activity of 93%.
Work on `CC(C)c1nn(-c2c(Cl)cccc2Cl)c2nc(Cc3ccc(OCCO)cc3)[nH]c(=O)c12` yielded a residual activity of 96%.
`COc1ccc(-c2cnc3c(-c4ccsc4)cnn3c2)cc1` gave a residual activity of 97%.
Molecule `CCCCc1c(-c2ccc(O)cc2)[nH]c2nccnc12` has a residual activity of 100%.
For `Fc1ccc(-c2nc3n(c2-c2ccncc2)CCS3)cc1`, the residual activity was 95%.

What follows are molecules tested against T1, cAMP-dependent protein kinase catalytic subunit PRKX (Homo sapiens) (UniProt P51817). Conditions: at 1 µM.
T1 sequence (whole entry): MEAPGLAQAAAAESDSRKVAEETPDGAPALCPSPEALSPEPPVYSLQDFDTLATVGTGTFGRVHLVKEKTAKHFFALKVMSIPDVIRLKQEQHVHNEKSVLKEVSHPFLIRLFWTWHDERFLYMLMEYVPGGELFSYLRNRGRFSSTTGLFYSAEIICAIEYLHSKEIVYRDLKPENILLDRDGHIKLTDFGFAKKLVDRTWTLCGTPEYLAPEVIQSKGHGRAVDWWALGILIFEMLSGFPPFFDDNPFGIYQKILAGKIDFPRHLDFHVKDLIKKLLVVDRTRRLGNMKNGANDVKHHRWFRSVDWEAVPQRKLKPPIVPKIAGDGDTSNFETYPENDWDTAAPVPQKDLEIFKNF
Molecule `O=C1Cc2c([nH]c3ccc([N+](=O)[O-])cc23)-c2ccccc2N1` has a residual activity of 81%.
Molecule `O=c1c(-c2ccc(F)cc2)c(-c2ccncc2)[nH]n1-c1ccc(Cl)cc1` has a residual activity of 78%.
With `O=S(=O)(NCCNC/C=C/c1ccc(Br)cc1)c1cccc2cnccc12` the residual activity was 0%.
Work on `Nc1n[nH]c2nc3ccccc3nc12` yielded a residual activity of 118%.
`COc1ccc(COc2ccc(Cc3cnc(N)nc3N)cc2OC)cc1` gave a residual activity of 98%.
`CSc1nc(-c2ccc(F)cc2)c(-c2ccnc(NC(C)c3ccccc3)c2)[nH]1` (stereo not drawn) showed a residual activity of 87%.
Molecule `Oc1cccc(-c2nc(N3CCOCC3)c3oc4ncccc4c3n2)c1` has a residual activity of 96%.
`N#Cc1c(NC(=O)c2cccc3ccccc23)sc2c1CCCC2` gave a residual activity of 80%.
`O=S(=O)(c1cccc2cnccc12)N1CCCNCC1` gave a residual activity of 21%.
Molecule `CN([C@@H](Cc1ccc(OS(=O)(=O)c2cccc3cnccc23)cc1)C(=O)N1CCN(c2ccccc2)CC1)S(=O)(=O)c1cccc2cnccc12` has a residual activity of 116%.
In the case of `O=C1NC(=O)C(c2cn(CCCn3ccnc3)c3ccccc23)=C1Nc1ccccc1`, the residual activity is reported as 80%.
Molecule `O=C(NC(NC(=S)Nc1ccc(F)c([N+](=O)[O-])c1)C(Cl)(Cl)Cl)C(c1ccccc1)c1ccccc1` (stereo not drawn) has a residual activity of 82%.
`O=C1C(Cl)=C(N2C(=O)CCC2=O)C(=O)c2ccccc21` gave a residual activity of 93%.
Work on `CC(C)c1nn(-c2c(Cl)cccc2Cl)c2nc(Cc3ccc(OCCO)cc3)[nH]c(=O)c12` yielded a residual activity of 94%.
Work on `COc1cc2nccc(Oc3ccc(NC(=O)Nc4cc(C)on4)c(Cl)c3)c2cc1OC` yielded a residual activity of 97%.
`O=C(Nc1nc2ccccc2n1CCN1CCOCC1)c1cccc([N+](=O)[O-])c1` was tested, and the residual activity was 108%.
Molecule `N#C/C(=C1/Nc2ccccc2S1)c1ccnc(NCCc2cccnc2)n1` has a residual activity of 83%.
In the case of `COc1ccc(-c2cnc3c(-c4ccsc4)cnn3c2)cc1`, the residual activity is reported as 81%.
Molecule `CCCCc1c(-c2ccc(O)cc2)[nH]c2nccnc12` has a residual activity of 93%.
`O=C(c1cc2cc(O)ccc2[nH]1)c1cc2cc(O)ccc2[nH]1` was tested, and the residual activity was 81%.
Work on `Fc1ccc(-c2nc3n(c2-c2ccncc2)CCS3)cc1` yielded a residual activity of 92%.

These molecules were tested against T1, cAMP-dependent protein kinase catalytic subunit PRKX (Homo sapiens). Conditions: at 10 µM.
In the case of `O=C1Cc2c([nH]c3ccc([N+](=O)[O-])cc23)-c2ccccc2N1`, the residual activity is reported as 53%.
`O=c1c(-c2ccc(F)cc2)c(-c2ccncc2)[nH]n1-c1ccc(Cl)cc1` was tested, and the residual activity was 71%.
`O=S(=O)(NCCNC/C=C/c1ccc(Br)cc1)c1cccc2cnccc12` gave a residual activity of 0%.
`Nc1n[nH]c2nc3ccccc3nc12` showed a residual activity of 84%.
For `CSc1nc(-c2ccc(F)cc2)c(-c2ccnc(NC(C)c3ccccc3)c2)[nH]1` (stereo not drawn), the residual activity was 58%.
`CCOc1nc(NC(=O)Cc2cc(OC)ccc2OC)cc(N)c1C#N` gave a residual activity of 55%.
With `N#C/C(=C\c1ccc(O)c(O)c1)C(=O)NCc1ccccc1` the residual activity was 70%.
`Oc1cccc(-c2nc(N3CCOCC3)c3oc4ncccc4c3n2)c1` showed a residual activity of 92%.
With `N#Cc1c(NC(=O)c2cccc3ccccc23)sc2c1CCCC2` the residual activity was 84%.
In the case of `CCN1/C(=C/C(C)=O)Sc2ccc(OC)cc21`, the residual activity is reported as 42%.
In the case of `O=S(=O)(c1cccc2cnccc12)N1CCCNCC1`, the residual activity is reported as 2%.
In the case of `COc1cc2c(cc1OC)-c1n[nH]c(Nc3cccc(F)c3)c1C2`, the residual activity is reported as 101%.
Molecule `CN([C@@H](Cc1ccc(OS(=O)(=O)c2cccc3cnccc23)cc1)C(=O)N1CCN(c2ccccc2)CC1)S(=O)(=O)c1cccc2cnccc12` has a residual activity of 62%.
In the case of `O=C(Nc1ccc(Cl)cc1)c1ccccc1NCc1ccncc1`, the residual activity is reported as 50%.
In the case of `O=C1NC(=O)C(c2cn(CCCn3ccnc3)c3ccccc23)=C1Nc1ccccc1`, the residual activity is reported as 58%.
Molecule `O=C(NC(NC(=S)Nc1ccc(F)c([N+](=O)[O-])c1)C(Cl)(Cl)Cl)C(c1ccccc1)c1ccccc1` (stereo not drawn) has a residual activity of 52%.
For `O=C1C(Cl)=C(N2C(=O)CCC2=O)C(=O)c2ccccc21`, the residual activity was 92%.
For `CC(C)c1nn(-c2c(Cl)cccc2Cl)c2nc(Cc3ccc(OCCO)cc3)[nH]c(=O)c12`, the residual activity was 87%.
`COc1cc2nccc(Oc3ccc(NC(=O)Nc4cc(C)on4)c(Cl)c3)c2cc1OC` was tested, and the residual activity was 59%.
In the case of `O=C(Nc1nc2ccccc2n1CCN1CCOCC1)c1cccc([N+](=O)[O-])c1`, the residual activity is reported as 86%.
For `N#C/C(=C1/Nc2ccccc2S1)c1ccnc(NCCc2cccnc2)n1`, the residual activity was 37%.
In the case of `COc1ccc2c(c1)c(C1=C(c3c[nH]c4ccccc34)C(=O)NC1=O)cn2CCCN(C)C`, the residual activity is reported as 79%.
With `COc1ccc(-c2cnc3c(-c4ccsc4)cnn3c2)cc1` the residual activity was 93%.
`CCCCc1c(-c2ccc(O)cc2)[nH]c2nccnc12` gave a residual activity of 100%.
For `O=C(c1cc2cc(O)ccc2[nH]1)c1cc2cc(O)ccc2[nH]1`, the residual activity was 34%.
Work on `Fc1ccc(-c2nc3n(c2-c2ccncc2)CCS3)cc1` yielded a residual activity of 92%.

Source: ChEMBL document CHEMBL2218924, “A broad activity screen in support of a chemogenomic map for kinase signalling research and drug discovery” (Biochem J, 2013)
